# Screening results from PubChem.
# HUVEC tox IL1B: toxic to HUVEC cells under IL-1B stimulation. HUVEC cell count loss, Hoechst imaging, IL-1B stimulated. cell count reduction, % at 2 µM. hit rate 0.41% among 94,000;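 active = cell count reduction more than 3 SD above the screen-wide mean, cut at about 70% in these data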;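 note: normalized per plate to untreated control cells as the no-loss baseline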
# Cav32 inh: inhibitors of human Cav3.2 T-type calcium channel; B-score at 10 µM; hit rate 4% among 100,000; AID 449739; Cav3.2-expressing cells, Fluo-4 calcium fluorescence FDSS; active compounds read low; O95180;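 active = single-dose well whose peak fluorescence ratio is a statistical outlier from its plate by either plate-standardised score or position-corrected B-score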
# Target sequence (O95180 whole entry, looked up): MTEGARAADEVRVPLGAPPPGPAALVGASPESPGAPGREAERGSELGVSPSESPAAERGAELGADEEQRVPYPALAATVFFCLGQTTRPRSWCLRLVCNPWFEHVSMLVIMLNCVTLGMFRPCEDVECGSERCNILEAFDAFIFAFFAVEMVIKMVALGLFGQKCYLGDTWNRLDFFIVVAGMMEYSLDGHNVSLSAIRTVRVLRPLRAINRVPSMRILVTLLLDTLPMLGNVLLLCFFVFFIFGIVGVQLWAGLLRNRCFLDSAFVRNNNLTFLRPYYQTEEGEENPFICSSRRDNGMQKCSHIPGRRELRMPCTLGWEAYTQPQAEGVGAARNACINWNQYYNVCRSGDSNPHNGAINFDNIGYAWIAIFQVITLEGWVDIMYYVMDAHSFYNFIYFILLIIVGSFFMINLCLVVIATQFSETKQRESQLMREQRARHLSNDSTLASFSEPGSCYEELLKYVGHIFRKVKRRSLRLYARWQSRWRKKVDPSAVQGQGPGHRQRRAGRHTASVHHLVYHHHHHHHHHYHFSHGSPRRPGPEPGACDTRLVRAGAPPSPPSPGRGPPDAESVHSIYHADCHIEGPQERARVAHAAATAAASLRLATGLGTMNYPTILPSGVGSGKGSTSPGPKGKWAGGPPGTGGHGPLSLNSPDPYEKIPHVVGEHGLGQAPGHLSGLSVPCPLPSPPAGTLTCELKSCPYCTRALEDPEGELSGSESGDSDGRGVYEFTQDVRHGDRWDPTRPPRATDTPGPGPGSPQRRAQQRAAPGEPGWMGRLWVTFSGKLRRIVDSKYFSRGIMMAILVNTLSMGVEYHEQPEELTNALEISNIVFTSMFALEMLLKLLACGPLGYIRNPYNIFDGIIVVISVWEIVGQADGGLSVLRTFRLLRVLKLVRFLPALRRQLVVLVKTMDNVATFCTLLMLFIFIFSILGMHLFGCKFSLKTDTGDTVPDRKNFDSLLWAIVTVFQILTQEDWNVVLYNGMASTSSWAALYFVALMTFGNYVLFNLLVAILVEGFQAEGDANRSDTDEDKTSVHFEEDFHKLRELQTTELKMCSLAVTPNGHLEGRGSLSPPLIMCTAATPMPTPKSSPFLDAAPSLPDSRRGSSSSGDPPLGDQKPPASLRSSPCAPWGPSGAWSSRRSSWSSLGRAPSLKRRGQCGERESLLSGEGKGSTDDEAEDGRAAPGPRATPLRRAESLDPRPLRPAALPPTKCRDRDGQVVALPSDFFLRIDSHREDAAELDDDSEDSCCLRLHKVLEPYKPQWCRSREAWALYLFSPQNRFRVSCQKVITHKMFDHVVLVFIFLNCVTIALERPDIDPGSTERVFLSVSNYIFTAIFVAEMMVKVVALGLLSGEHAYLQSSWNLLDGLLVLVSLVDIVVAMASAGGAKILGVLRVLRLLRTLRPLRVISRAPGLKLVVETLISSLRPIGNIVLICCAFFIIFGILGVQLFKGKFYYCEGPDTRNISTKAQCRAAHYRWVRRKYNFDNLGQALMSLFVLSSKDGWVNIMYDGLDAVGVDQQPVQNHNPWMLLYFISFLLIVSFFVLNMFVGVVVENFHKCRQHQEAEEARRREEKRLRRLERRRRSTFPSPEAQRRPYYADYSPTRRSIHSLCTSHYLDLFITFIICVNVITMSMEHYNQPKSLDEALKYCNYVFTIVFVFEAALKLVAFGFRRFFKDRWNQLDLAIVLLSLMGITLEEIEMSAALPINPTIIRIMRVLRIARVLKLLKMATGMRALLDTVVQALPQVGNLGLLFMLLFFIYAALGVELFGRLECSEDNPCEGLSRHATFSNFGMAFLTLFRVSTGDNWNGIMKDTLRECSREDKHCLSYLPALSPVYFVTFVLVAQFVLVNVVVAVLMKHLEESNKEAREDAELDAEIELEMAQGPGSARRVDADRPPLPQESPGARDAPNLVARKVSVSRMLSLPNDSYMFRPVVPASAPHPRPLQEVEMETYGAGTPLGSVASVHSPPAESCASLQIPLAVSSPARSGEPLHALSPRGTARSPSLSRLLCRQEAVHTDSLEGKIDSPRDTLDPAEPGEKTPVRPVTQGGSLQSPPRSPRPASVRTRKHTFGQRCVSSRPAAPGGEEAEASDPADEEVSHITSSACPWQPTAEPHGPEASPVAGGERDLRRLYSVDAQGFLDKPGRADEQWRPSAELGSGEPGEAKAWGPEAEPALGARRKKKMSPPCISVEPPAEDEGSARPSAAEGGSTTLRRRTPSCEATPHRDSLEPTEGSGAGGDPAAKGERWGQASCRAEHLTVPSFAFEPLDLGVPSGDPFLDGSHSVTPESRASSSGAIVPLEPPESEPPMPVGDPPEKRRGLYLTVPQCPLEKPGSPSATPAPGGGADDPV
# IL1B NFkB pot: enhances IL-1B driven NFkB nuclear translocation. HUVEC IL-1B NFkB p65 nuclear translocation imaging. activation, % at 2 µM. hit rate 0.3% among 94,000. AID 819;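 active = activation above 40%, about the mean plus 3 SD, also judged a hit on visual image review; inconclusive = activation above 40% but not a hit on visual review; inactive = activation not above 40% and no visual hit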;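 note: percent activation is computed from the nuclear over cytoplasmic p65 intensity ratio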
# IL1B NFkB inh: blocks IL-1B driven NFkB nuclear translocation in HUVEC cells; HUVEC IL-1B NFkB p65 nuclear translocation imaging; hit rate 0.43% among 94,000; inhibition, % at 2 µM; AID 796;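 active = inhibition above about 30% together with a positive call from visual inspection of the well image, limit read from the data; inconclusive = inhibition above a set limit but visual check negative; inactive = inhibition not above a set limit, visual check negative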;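 note: nuclear over cytoplasmic p65 intensity ratio measured by imaging; 0% = IL-1B stimulated DMSO wells and 100% = unstimulated DMSO wells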
# Active calls of the source: *; ? = inconclusive; / = no result given; ! = not confirmed by another sample. Compounds with a hit are over-represented: about 4.4% of the library has one in this group of screens.
SMILES,HUVEC tox IL1B,Cav32 inh,IL1B NFkB pot,IL1B NFkB inh
COc1ccc(OC)c(NC(=O)CSc2nnc(Cc3cccn3C)n2-c2ccc(F)cc2)c1,-15.9,-2.49,7.8,-7.8
Cc1cc(C(=O)CSc2n[nH]c(-c3ccccc3F)n2)c(C)n1Cc1cccs1,-16.5,-3.51,14.1,-14.1
CCCCCCCCCn1c2c(c(=N)c3c1CCC3)CCC2,-0.5,-6.18*,0.4,-0.4
CCn1c(=O)c2c3c(sc2n2c(=S)[nH]nc12)CCC3,-4.3,3.61*,25.2,-25.2
CC1(C)CC(=O)CC(C)(C)N1OC(=O)c1ccccn1,-47.4,-0.976,5.3,-5.3
COc1ccc(OC)c(NC(=O)c2ccccc2NS(=O)(=O)c2cccc3cccnc23)c1,7.5,-0.313,-7.4,7.4
Cc1ccc(-n2c(SCC(N)=O)nnc2-c2ccc(S(=O)(=O)N3CCCCC3)cc2)c(C)c1,-61.7,1.25,23.6,-23.6
CC(C)(C)c1nnc2sc(SCC(=O)c3cccs3)nn2c1=O,/,-0.451,/,/
O=C(CSc1nnc(-c2ccncc2)n1-c1ccccc1)N1CCN(c2ccc(Cl)cc2)CC1,7.5,/,15.9,-15.9
CN1CCN(c2ncccc2S(=O)(=O)N2CCCCC2)CC1,-17.5,0.364,26.1,-26.1
N#C/C(=C/c1ccc(N2CCCCCC2)o1)c1ccc(Cl)cc1,-5.1,-5.72*,-16.7,16.7
O=C(/C=C/c1ccc2c(c1)OCO2)NCCSCc1cccc(Cl)c1,-18.4,/,8.4,-8.4
O=C(NCc1ccc2c(c1)OCO2)C1CCC(CNS(=O)(=O)c2ccccc2)CC1 (stereo not drawn),27.5,-3.83*,-8.2,8.2
O=C(c1ccc2c(c1)OCO2)N1CCC2(CC1)Oc1ccc(Cl)cc1C(=O)C21CC(c2ccccc2)=NO1 (stereo not drawn),/,-1.7,/,/
CCCSc1nnc(NC(=O)c2sc3nc(-c4cccs4)ccc3c2N)s1,-4.5,-9.92*,7.6,-7.6
O=C(NCCCN1CCN(c2cccc(Cl)c2)CC1)c1cccc(N2CCCC2=O)c1,-18.6,1.13,45.8*,-45.8
O=C1CCCC2=C1C(c1ccsc1)CC(=O)N2c1nnc(SCc2ccccc2)s1 (stereo not drawn),18.0,-5.48*,-5.1,5.1
CCOc1ccccc1C(=O)N1CCN(C(c2ccccc2)c2ccccc2)CC1,10.2,-4.71*,6.5,-23.7
CCOc1cc(CNc2ccc(Br)cc2)cc(Br)c1OCC(=O)NC(C)(C)C,10.8,-0.795,13.2,-13.2
COc1cc2[nH]c(=O)n(CCC(=O)N3CCN(c4cc(Cl)ccc4C)CC3)c(=O)c2cc1OC,82.8*,/,-1.7,1.7
C/C(=N/OC(=O)c1c(F)cccc1F)c1nccs1,-5.1,-4.65*,11.3,-11.3
CCOC(=O)CSc1nnc2n1C(C)(C)Cc1ccccc1-2,-51.8,0.0991,13.2,-13.2
Cc1cc(C)n(-c2nc(SCCN(C)C)c3c4c(sc3n2)COC(C)(C)C4)n1,-28.9,-0.00712,8.8,-8.8
COc1ccc(O/C(=N\S(=O)(=O)c2ccccc2)c2ccccc2)cc1,9.1,-0.241,9.6,-9.6
CC(C)CC(/C(O)=C(\C#N)c1nc2ccccc2[nH]1)N1C(=O)c2ccccc2C1=O (stereo not drawn),-13.0,-6.58*,16.2,-16.2
SMILES,HUVEC tox IL1B,Cav32 inh,IL1B NFkB pot,IL1B NFkB inh
COC(=O)c1cn(NC(=O)c2cccc(F)c2)c(=O)c2ccccc12,2.7,0.0239,28.6,-28.6
Cc1ccc(SC/C(O)=C(\C#N)c2nc3ccccc3s2)cc1,1.7,-4.37*,15.8,-15.9
O=C(NCc1ccc2c(c1)OCO2)C1CCC(CNS(=O)(=O)c2cccc3nsnc23)CC1 (stereo not drawn),13.3,-1.04,7.8,-7.8
C/C(=N\NC(=O)c1ccc(Cl)c(Cl)c1)c1cccc(NC(=O)C(C)C)c1,-2.4,-7.1*,15.4,-15.4
CCOC(=O)c1cc2oc(C(c3nnnn3C3CCCCC3)N3CCOCC3)cc2[nH]1 (stereo not drawn),-47.7,-3.51*,1.4,-1.4
CC(C)(C)n1nnnc1C(c1cccs1)N(Cc1ccc(Cl)cc1)CC1CCCO1 (stereo not drawn),31.8,-4.58*,7.3,-7.3
O=S(=O)(Nc1cc(Cl)ccc1N1CCCCC1)c1cccs1,-21.0,-5.69*,31.6,-31.6
COc1ccc(CCNC(=O)c2nnc(Cc3ccc(Cl)cc3)o2)cc1OC,7.1,-3.56*,-3.4,3.4
O=C(CC1Sc2ncnn2C1=O)Nc1ccccc1 (stereo not drawn),-10.7,0.204,-3.9,3.9
CCCC1S/C(=N/N=C/c2ccc(OC)cc2)N(Cc2ccccc2)C1=O (stereo not drawn),-2.8,-3.59*,-4.0,4.0
CC(NC(=O)c1ccc(-c2cc(C(F)(F)F)ccc2Cl)o1)c1ccccc1 (stereo not drawn),-16.8,0.25,25.9,-25.9
N#Cc1c(NC(=O)CN2C(=O)c3ccccc3C2=O)oc(-c2ccccc2)c1-c1ccccc1,-30.7,-4.04*,26.2,-26.3
Fc1ccc(N2CCN(c3ccc4c(C(F)(F)F)cc(C(F)(F)F)nc4n3)CC2)cc1,-38.2,-4*,2.0,-2.0
COc1ccc(C(c2nnnn2Cc2ccc(F)cc2)N2CCN(c3ccccc3)CC2)cc1 (stereo not drawn),19.6,-5.78*,-8.5,8.5
O=C1CC(O)(C(F)(F)F)Oc2c1ccc1ccccc21 (stereo not drawn),7.8,-4.25*,12.6,-12.6
NC1=NC(=O)CC(C(=O)NCCc2ccccc2)S1 (stereo not drawn),2.2,0.787,-47.2,47.2*
CCc1cc(C(=O)Cc2nc3ccccc3[nH]2)c(O)cc1O,-32.1,0.756,5.3,-5.3
CCOC(=O)N1CCC(NC(=O)C2CCN(C(=O)N3CC(C)Oc4ccc(C)cc43)CC2)CC1 (stereo not drawn),20.0,-1.12,-50.5,50.5*
CCCc1nc(-c2cc3ccc(C)cc3[nH]c2=O)no1,84.3*,0.0877,-7.9,7.9
C=CCNC(=O)c1onc(CSc2ccc(F)cc2)c1C(=O)NCCOC,-14.4,1.49,-10.8,10.8
CN(C(=O)CSc1ncccc1C(=O)O)c1ccccc1,-71.4,-3.51*,13.9,-13.9
COC(=O)[C@H](C)NC(=O)NC1CCN(Cc2ccccc2)CC1,82.9*,0.515,0.9,-0.9
O=C(CSCC(=O)N1CCCCC1)Nc1nc(-c2cccs2)cs1,7.0,-3.67*,-1.4,1.4
CN(C(=O)c1cc2n(n1)C(C(F)(F)F)CC(c1ccco1)N2)c1ccccc1 (stereo not drawn),13.6,1.06,13.4,-13.4
Cc1cnc(C(=O)OCC(=O)Nc2oc(-c3ccccc3)c(-c3ccccc3)c2C#N)cn1,-21.7,-2.27,15.7,-15.7
SMILES,HUVEC tox IL1B,Cav32 inh,IL1B NFkB pot,IL1B NFkB inh
CCC(c1nnnn1C(C)C)N1CCN(C2CCCC2)CC1 (stereo not drawn),-16.3,/,-1.2,1.2
CO/N=C(/CNC(=O)c1ccccc1Cl)c1ccc(Cl)cc1,-2.3,/,-11.3,11.3
COc1ccc(Br)cc1C(=O)Nc1cccc(NC(=O)c2ccco2)c1,-1.3,-2.38,-10.6,10.6
Cc1ccc(CNC(=O)c2ccc(Br)o2)cc1,-96.2,0.0231,7.7,-5.5
O=S(=O)(Nc1nc2ccccc2s1)c1ccc(Cl)s1,4.3,-5.08*,-2.9,2.9
COc1ccc(Cn2nnnc2C(C(C)C)N(Cc2ccco2)Cc2cccs2)cc1 (stereo not drawn),-33.8,-3.86*,-5.7,5.7
O=C(Nc1ccc(OCC(F)(F)C(F)F)c(C(F)(F)F)c1)c1ccccc1O,4.5,-0.0144,-4.6,4.6
CC(SCc1ccccc1)C(=O)Nc1ccc2c(c1)OCO2 (stereo not drawn),-3.6,-2.47,11.4,-11.4
